The values below come from ChEMBL document CHEMBL4296182, “CO-ADD screening of NIH NCI Diversity Set V”.

The first experiment deals with Staphylococcus aureus. Kind of experiment: Antibacterial activity against Staphylococcus aureus MRSA ATCC 43300 (CO-ADD:GP_020); MIC in CAMBH media using NBS plates, by Resazurin F(560/590). It is filed as functional. To be noted: Concentration 20 uM, ASSAY_TEST Inhibition of Bacterial Growth, detection method Resazurin, Fluorescence (ex560/em590), MEDIA CAMHB, plate type 384well, CORNING #3640, time 18 hr. A general note: Resazurin is reduced to fluorescent resorufin, in cell work by metabolically active cells.
Turning to `Cc1ccc(-c2cssc2=S)cc1`, the Inhibition – broadly, the drop in the measured response relative to a control, in per cent – is recorded as -26.91%.

As for `Cc1ccc(NC(=O)Nc2c(Cl)cccc2Cl)cn1`, the Inhibition is on record as 20.25%.

As for `COc1cc(-c2ccc(Nc3ccccc3C(=O)O)c(OC)c2)ccc1Nc1ccccc1C(=O)O`, the Inhibition is recorded as 0.05%.

Take `Cc1ccc(Nc2c(O)ncnc2O)cc1C`: the Inhibition is given as -23.26%.

`O=[N+]([O-])C1C(c2ccccc2)C12c1ccccc1-c1ccccc12` (stereo not given): the Inhibition is on record as 1.75%.

Turning to `COc1cc2c(O)cc(C(=O)O)c(-c3cc(OC)c(OC)c(OC)c3)c2cc1OC`, the Inhibition is recorded as 5.82%.

On to `COc1cc(NCc2ccccc2O)c2ncccc2c1`, for which the Inhibition is -0.91%.

For the compound `Sc1nc2ccccc2n2cccc12`, the Inhibition is given as 2.5%.

For the compound `OCc1ncc(-c2ccccc2)s1`, the Inhibition is given as -7.34%.

Take `COC1OC(O)C(NC(=O)C(F)(F)F)CC1O` (stereo not given): the Inhibition came out at 15.69%.

For the compound `O=C(O)C1CCC(=O)N1C(=O)OCc1ccccc1` (stereo not given), the Inhibition was 2.22%.

For `COc1ccc2nc3cc(Cl)ccc3c(Nc3cc(C(C)C)c(O)cc3C)c2c1`, the Inhibition is on record as 18.28%.

For the compound `c1ccc2c(c1)Oc1cccc3cccc-2c13`, the Inhibition stood at 13.84%.

Turning to `CC(=O)Nc1ccc(OC(=O)Oc2ccc(NC(C)=O)cc2)cc1`, the Inhibition is listed as 37.09%.

For `COc1cccc2nc3cc(C)c(C)cc3nc12`, the Inhibition is given as 20.84%.

As to `COc1ccc(-c2cc(-c3ccccc3)c(-c3ccccc3)nn2)cc1`, the Inhibition is -3.16%.

Take `CCOC(=O)/C(C#N)=C\c1c[nH]c2ccccc12`: the Inhibition is -10.31%.

Take `Cc1nc([N+](=O)[O-])cn1-c1nc2ccccn2c1[N+](=O)[O-]`: the Inhibition stood at 12.97%.

Take `CN1C=C/C(=C/[N+](=O)[O-])N(C)C1=O`: the Inhibition was 9.11%.

`Cc1ccc(S(=O)(=O)Oc2cc(N)c3c(n2)CCC3)cc1`: the Inhibition was 2.13%.

For the compound `O=C(Cn1ccc(=O)[nH]c1=O)Nc1nccs1`, the Inhibition amounted to 4.05%.

For another experiment, the system named is Acinetobacter baumannii. In words: Antibacterial activity against Acinetobacter baumannii ATCC 19606 (CO-ADD:GN_034); MIC in CAMBH media using NBS plates, by Resazurin F(560/590). To be noted: Concentration 20 uM, ASSAY_TEST Inhibition of Bacterial Growth, detection method Resazurin, Fluorescence (ex560/em590), MEDIA CAMHB, plate type 384well, CORNING #3640, time 18 hr. The format is functional.
Turning to `CC(=O)OCc1cc(-c2nc3ccccc3nc2O)nn1-c1ccc(Cl)cc1`, the Inhibition was determined as 12.91%.

For `Cc1n[nH]c2nc(N)nn2c1=O`, the Inhibition was -0.91%.

For `Cc1ccc(/N=N/c2c(O)c3ccccc3[nH]c2=O)c(S(=O)(=O)N(C)C)c1`, the Inhibition was found to be 7.24%.

On to `Cc1ccc(/N=N\c2c(O)ccc3[nH]nnc23)cc1`, for which the Inhibition is recorded as -9.08%.

As to `O=C(O)c1ccccc1-c1ccccc1C(=O)Nc1ccc2c(c1)nc(O)c1ccccc12`, the Inhibition is listed as -9.28%.

In the case of `CC(C)NC(=O)Nc1cccc(Cl)c1`, the Inhibition is reported as 7.15%.

Consider `COC1OCC(O)C(NC(=O)N(C)N=O)C1O` (stereo not given), for which the Inhibition is listed as 15.65%.

In the case of `CCOC(CNCc1cc(C)c2[nH]c3ccccc3c2c1C)OCC`, the Inhibition is recorded as -1.22%.

As to `O=C(c1ccc(O)cc1)c1ccc(C(=O)c2ccc(O)cc2)cc1`, the Inhibition came to 4.24%.

Turning to `CCN(CC)Cc1cc2[nH]c3c4ccc(Cl)cc4ncc3c2cc1OC`, the Inhibition came out at 18.93%.

Take `OC(COc1cccc2ccccc12)CN1CCN(c2ccccc2Cl)CC1` (stereo not given): the Inhibition is listed as 8.91%.

`CC(=O)OCCN1c2ccccc2Sc2cnccc21`: the Inhibition was -1.85%.

With `Cc1ccc(C2C=CC(C#N)=CN2Cc2ccccc2)cc1` (stereo not given), the Inhibition is -15.76%.

With `c1ccc(-c2nc[nH]c2-c2ccccc2)cc1`, the Inhibition is recorded as -13.75%.

As to `COc1cccc2c1C(CO)N1C(C#N)C3CC(C(=O)O)C(C1C2)N3C` (stereo not given), the Inhibition is -10.77%.

On to `CC(=O)Nc1ccc(S(=O)(=O)N/N=c2/sc3ccccc3n2C)cc1N`, for which the Inhibition is on record as 3.99%.

For `COc1cc(-c2ccc(NC(=O)NC3CC3)c(OC)c2)ccc1NC(=O)NC1CC1`, the Inhibition is listed as -9.96%.

Regarding `CCCc1cc(=O)oc2c3c(c4c(c12)OC(C)(C)C=C4)OC(C)[C@H](C)[C@@H]3O` (stereo not given in full), the Inhibition is -5.36%.

On to `Cc1ccc(-c2cssc2=S)cc1`, for which the Inhibition is -10.22%.

For `Cc1ccc(NC(=O)Nc2c(Cl)cccc2Cl)cn1`, the Inhibition is on record as -2.44%.

As to `COc1cc(-c2ccc(Nc3ccccc3C(=O)O)c(OC)c2)ccc1Nc1ccccc1C(=O)O`, the Inhibition came to 8.67%.

As to `Cc1ccc(Nc2c(O)ncnc2O)cc1C`, the Inhibition is reported as -4.13%.

Consider `O=[N+]([O-])C1C(c2ccccc2)C12c1ccccc1-c1ccccc12` (stereo not given), for which the Inhibition is listed as -9.94%.

With `COc1cc2c(O)cc(C(=O)O)c(-c3cc(OC)c(OC)c(OC)c3)c2cc1OC`, the Inhibition is reported as -7.99%.

On to `COc1cc(NCc2ccccc2O)c2ncccc2c1`, for which the Inhibition is recorded as -6.99%.

Turning to `Sc1nc2ccccc2n2cccc12`, the Inhibition is listed as -10.79%.

For the compound `OCc1ncc(-c2ccccc2)s1`, the Inhibition was -9.91%.

Regarding `COC1OC(O)C(NC(=O)C(F)(F)F)CC1O` (stereo not given), the Inhibition came out at 9.13%.

With `O=C(O)C1CCC(=O)N1C(=O)OCc1ccccc1` (stereo not given), the Inhibition was -12.76%.

Turning to `COc1ccc2nc3cc(Cl)ccc3c(Nc3cc(C(C)C)c(O)cc3C)c2c1`, the Inhibition is -16.67%.

On to `c1ccc2c(c1)Oc1cccc3cccc-2c13`, for which the Inhibition was -15.64%.

Take `CC(=O)Nc1ccc(OC(=O)Oc2ccc(NC(C)=O)cc2)cc1`: the Inhibition is given as -4.35%.

Take `COc1cccc2nc3cc(C)c(C)cc3nc12`: the Inhibition is 3.71%.

In the case of `COc1ccc(-c2cc(-c3ccccc3)c(-c3ccccc3)nn2)cc1`, the Inhibition amounted to 8.32%.

Take `CCOC(=O)/C(C#N)=C\c1c[nH]c2ccccc12`: the Inhibition is -2.58%.

As to `Cc1nc([N+](=O)[O-])cn1-c1nc2ccccn2c1[N+](=O)[O-]`, the Inhibition is recorded as -5.05%.

Regarding `CN1C=C/C(=C/[N+](=O)[O-])N(C)C1=O`, the Inhibition was -6.18%.

`Cc1ccc(S(=O)(=O)Oc2cc(N)c3c(n2)CCC3)cc1`: the Inhibition was -12.3%.

For the compound `O=C(Cn1ccc(=O)[nH]c1=O)Nc1nccs1`, the Inhibition is given as -8.5%.
